Among the data in PubChem BioAssay (NCI) are growth values, retold here.

Structures are written as SMILES. The panel holds about 83,000 compounds, 20% with a hit somewhere; the sample as a whole holds those more often.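 The endpoint reported here, percent growth, reads 100 for growth as untreated, 0 for no net growth and -100 for all cells dead.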 A number with no mark means an inactive call. Activity calls are given as the source filed them. How the source made its calls: active means growth percent below 10; inactive means the rest.

Holding throughout (assay): NCI-60 one-dose screen, 48 h (100 = growth as untreated, 0 = no growth, -100 = all killed)
Common to all, as to details: 10 µM unless noted

In test [1] the test system is NCI-H23 lung.
For test [2], the system named is NCI-H226 lung.
For test [3], the system named is NCI-H322M lung.
The test system of test [4] is HOP-62 NSCLC.
In test [5] the test system is NCI-H460 lung.
The subject of test [6] is HOP-92 NSCLC.
Test [7] relates to NCI-H522 lung.
Test [8] relates to A549/ATCC NSCLC.
In test [9] the test system is 786-0 renal.
Test [10] concerns COLO 205 colon.

`CC1(C)CC[C@]2(C(=O)O)CC[C@]3(C)[C@H](CC[C@@H]4[C@@]5(C)CCC(=O)C(C)(C)[C@@H]5CC[C@]43C)[C@H]2[C@H]1OC(=O)C(F)(F)F`: the growth in test [1] was -62.4% [100 µM] (active); in [2], -51.2% [100 µM] (active); in [3], -65.6% [100 µM] (active); in test [4], -79.6% [100 µM] (active); in test [5], -66.1% [100 µM] (active); in test [6], -79.6% [100 µM] (active). Moreover, the growth in test [7] is -71.2% [100 µM] (active); in test [8] it was -52.7% [100 µM] (active); in test [9] it was -72.7% [100 µM] (active); in test [10] it was -72% [100 µM] (active).

In the case of `CC1(C)S[C@@H]2[C@H](NC(=O)[C@H](C(=O)O)c3cccs3)C(=O)N2[C@H]1C(=O)O`, the growth in [1] was 102%; in [2], 105%; in test [3], 108%; in test [4], 105%; in test [5], 113%; in test [6], 122%. In addition, the growth was 75.8% in [7], 102% in [8], 97.1% in test [9] and 111% in test [10].

As to `Cc1ccc2c(n1)C(=O)C(Cl)=C(Nc1ccc(N3CCN(C)CC3)cc1)C2=O`, the growth was 16.7% in [1]; 105% in [2]; 97.3% in [3]; 63.7% in test [4]; 97.2% in test [5]; -86.3% (active) in test [6]. The growth was -63.8% (active) in test [7], 97.6% in test [8], 52.2% in [9] and 82.5% in [10].

`c1ccc(-c2nc(N3CCCNCC3)c3nc(-c4ccccc4)oc3n2)cc1`: the growth in [1] is 22.3%; in [2] it was 49.9%; in test [3], 93.7%; in test [4] it was 78.2%; in test [5], -50.1% (active); in [6], 42.4%. Besides, the growth in test [7] is 26.4%; in [8], -38.8% (active); in test [9], 67%; in [10], -79.2% (active).

As for `COc1cc2c(c(OC)c1)C1c3cc(OC)ccc3NC(=O)N1CC2` (stereo not given), the growth in test [1] was 92.9%; in test [2], 99.3%; in test [3], 102%; in test [4], 67.6%; in test [5], 79.2%; in [6] it was 80.6%. Moreover, the growth is 38.3% in test [7], 67.2% in test [8], 95.6% in [9] and 80.5% in test [10].

`O=c1[nH]cnc2c1ccn2C1OC(CO)C(O)C1O` (stereo not given): the growth is 81.4% in test [1]; 75.1% in test [2]; 64.6% in [3]; 76.5% in test [4]; 49.4% in test [5]; 8.49% (active) in test [6]. In addition, the growth in [7] is 61%; in test [8], 84.4%; in test [9] it was 58.9%; in [10] it was 66.8%.

In the case of `O=C1COCCN1c1ccc(Nc2nc(Cl)nc(N3CCOCC3)n2)cc1`, the growth was 96.5% in test [1]; 87.5% in test [2]; 93.3% in [3]; 97.9% in [4]; 108% in test [5]; 85.8% in [6]. Also, the growth in test [7] was 68.2%; in test [8], 95.8%; in test [9], 104%; in [10], 102%.

For `C#C[C@]1(O)CC[C@H]2[C@@H]3CC=C4c5nc(N)sc5CC[C@]4(C)[C@H]3CC[C@@]21C`, the growth is 78% in [1]; 83.8% in [2]; 79.7% in test [3]; 62.5% in test [4]; 86.9% in test [5]; 62.2% in [6]. The growth is 56.6% in test [7], 65.9% in [8], -0.771% (active) in test [9] and 80.5% in test [10].

On to `CC(C)(C)c1cc(C(=O)N2CCC(C(=O)NCCN)CC2)cc(C(C)(C)C)c1`, for which the growth in test [1] is 104%; in test [2], 81.3%; in [3], 93.6%; in test [4], 97.5%; in [5], 100%; in test [6] it was 85.1%. Also, the growth is 66% in [7], 81% in test [8], 106% in test [9] and 98.9% in test [10].

`O=C(Nc1cccnc1)c1ccc2ccc3ccc(C(=O)Nc4cccnc4)nc3c2n1`: the growth in test [1] is 23.1%; in test [2], 4.52% (active); in [3], 10.5%; in test [4] it was 9.18% (active); in test [5] it was 1.69% (active); in test [6], 23.9%. In addition, the growth in [7] was 30.7%; in test [8], 22.1%; in [9], 19.9%; in test [10], 13.2%.

As for `C[C@@H]1C[C@H]2C(=O)O[C@@H](C)[C@H](NC(=O)[C@H](Cc3cc(F)cc(F)c3)NC(=O)Nc3ccc(C4CC4)cc3F)C(=O)N3CCC[C@H]3C(=O)N3CCCC[C@H]3C(=O)N[C@@H](C)C(=O)N2C1`, the growth in test [1] was 28.7%; in [2] it was 19.8%; in test [3], 45.4%; in test [4], 27.8%; in test [5], 13.6%; in [6] it was 3.54% (active). For the same compound, the growth in test [7] is 19.4%; in [8], 18.3%; in [9] it was 20%; in test [10], -33.2% (active).

In the case of `COc1ccc(N(c2nc(-c3ccc([N+](=O)[O-])cc3)cs2)C(C)C)cc1`, the growth was 65% in [1]; 76.3% in test [2]; 83.1% in test [3]; 84.8% in test [4]; 84.1% in test [5]; 74.3% in test [6]. In addition, the growth was 67.8% in test [7], 85.3% in test [8], 88.4% in [9] and 108% in test [10].

On to `C=C(C)[C@@H]1CC[C@]2(C(=O)NCCNCCNCCN)CC[C@]3(C)[C@H](CC[C@@H]4[C@@]5(C)CC[C@H](O)C(C)(C)[C@@H]5CC[C@]43C)[C@@H]12`, for which the growth was -51.7% [100 µM] (active) in [1]; -23.6% [100 µM] (active) in test [2]; -83.8% [100 µM] (active) in test [3]; -69.1% [100 µM] (active) in test [4]; -100% [100 µM] (active) in test [5]; -65.4% [100 µM] (active) in test [6]. Moreover, the growth in test [7] is -57.8% [100 µM] (active); in [8], -64.6% [100 µM] (active); in test [9], -83.5% [100 µM] (active); in [10] it was -19.5% [100 µM] (active).

Take `O=C(Nc1cccc2ccccc12)c1cc2ccccc2cc1O`: the growth is 8.03% (active) in test [1]; 12.5% in test [2]; -4.28% (active) in test [3]; 12.5% in test [4]; 7.16% (active) in [5]; -22% (active) in [6]. In addition, the growth is 9.44% (active) in test [7], 11.3% in test [8], 22.2% in [9] and 112% in test [10].

Take `CC[C@@](C)(NC(=O)[C@H](C)NC(=O)CCNC(=O)C(C)(C)NC(=O)[C@H](C)NC(=O)[C@@H]1CCCN1C(=O)[C@@](C)(CC)NC(=O)[C@H](Cc1ccccc1)NC(=O)C1CCCN1C(=O)C(C)(C)NC(=O)C1CCCN1C(=O)C(C)(C)NC(C)=O)C(=O)NCCC(=O)N[C@@H](CC(C)C)C(=O)NC(C)(C)C(=O)NCCC(=O)N[C@@H](CC(C)C)C(=O)NC(C)(C)C(=O)NC(C)(C)C(=O)N[C@@H](CC(C)C)C(=O)NCCC(=O)NCO` (stereo not given in full): the growth in test [1] is -89.5% (active); in test [2], -97% (active); in test [3], -87.9% (active); in test [4], -92% (active); in test [5], -78.1% (active); in test [6], -94.7% (active). The growth was -84.2% (active) in [7], -81.3% (active) in test [8], -94.6% (active) in [9] and -87.9% (active) in [10].

In the case of `O=C1C(Cl)=C(Nc2ccc3cn[nH]c3c2)C(=O)c2ccccc21`, the growth in test [1] was -70.1% (active); in test [2] it was -4.83% (active); in test [3], -27.4% (active); in test [4] it was -6.04% (active); in [5], 4.67% (active); in test [6] it was -80.4% (active). In addition, the growth in test [7] is -84.7% (active); in [8], 39.7%; in test [9], -99.4% (active); in test [10], -85.5% (active).

Take `Nc1ccc(NC(=O)c2ccccc2)c2c1C(=O)c1ccccc1C2=O`: the growth in test [1] is 96.1%; in test [2], 89.5%; in test [3], 99.1%; in test [4], 107%; in [5], 104%; in [6], 80.2%. Further, the growth in test [7] is 111%; in test [8] it was 97%; in [9] it was 103%; in [10] it was 109%.

For the compound `COc1cc2c(=O)[nH]c3cc([N+](=O)[O-])ccc3c2cc1[N+](=O)[O-]`, the growth is 55.4% in [1]; 45% in [2]; 60.8% in test [3]; 85.5% in [4]; 14% in [5]; 45.9% in [6]. For the same compound, the growth was 28.7% in [7], 40.5% in test [8], 70.1% in [9] and 56.6% in [10].

With `Cc1ccc(NCCN2CCCCC2)c2c(=O)c3ccccc3sc12`, the growth in test [1] was 43.1%; in test [2] it was 57.2%; in test [3], 45.7%; in test [4], 55.6%; in test [5] it was 2.26% (active); in test [6] it was 29.5%. In addition, the growth was 2.96% (active) in [7], 20.2% in [8], 30.7% in [9] and -41.8% (active) in test [10].

With `O=c1cc(-c2ccccc2)oc2c(O)c(O)ccc12`, the growth was 57.6% in [1]; 85.5% in test [2]; 79% in test [3]; 52.7% in test [4]; 17.3% in [5]; 7.46% (active) in [6]. Besides, the growth in test [7] was 43.6%; in test [8] it was 55.5%; in test [9] it was 65%; in test [10], 90.7%.

As to `c1ccc(-c2n[nH]c(-c3ccccn3)n2)nc1`, the growth is 102% in test [1]; 118% in [2]; 121% in test [3]; 104% in test [4]; 106% in test [5]; 94% in test [6]. In addition, the growth was 96.8% in [7], 105% in test [8], 97% in [9] and 143% in test [10].

For `O=C(NNc1ccc(-c2ccccc2)nn1)c1ccccc1`, the growth in test [1] was 99.6%; in [2], 102%; in [3], 94.7%; in [4], 104%; in [5], 100%; in test [6], 91.6%. In addition, the growth in [7] is 97.8%; in test [8], 106%; in test [9], 93.3%; in test [10], 107%.

For `Cc1cccc([N+](=O)[O-])c1I`, the growth in test [1] was 105%; in test [2], 102%; in test [3], 112%; in [4], 101%; in test [5] it was 111%; in [6], 87.4%. In addition, the growth in test [7] was 93.8%; in [8], 102%; in test [9] it was 108%; in [10], 110%.

For the compound `Cc1ccc(S(=O)(=O)n2cc(C(=O)C(=O)N3CCCCC3)c3ccccc32)cc1`, the growth in [1] is 55.1%; in test [2], 87.5%; in test [3], 92.9%; in test [4], 80.3%; in test [5], 91.9%; in [6], -0.0596% (active). The growth in [7] was 70.2%; in test [8], 120%; in [9], 88.7%; in [10], 109%.

As to `Oc1ccc(N=Nc2nccs2)c(O)c1`, the growth in test [1] is 81.2%; in test [2] it was 89.6%; in test [3] it was 74.4%; in [4] it was 79%; in [5] it was 31.2%; in test [6], 61.7%. Besides, the growth in [7] was 41.5%; in test [8], 52.2%; in test [9] it was 36.8%; in test [10], 24.8%.
